# Results filed as inconclusive are left out. Entries that show only a call come without a potency. Calls of active or inactive are those of the source. Calls come from the whole dose curve; as a rule, active = well fitted cell-killing curve with a large enough effect; inconclusive = small, poorly fitted or top-dose-only effect, or effect the other way; inactive = no such curve, though single readings can be large or run the other way. Peptide text beside a SMILES is read from it.
# Assay: Quantitative High-Throughput drug screen in 47 multiple myeloma cell lines against the NCATS MIPE library collection: PCM6_Riken cell viability assay (AID 1919870); note: nearly all actives have a fitted effect of over 30% in size
# Settings: CellTiter-Glo ATP, 48 h; series mostly up to 45.8 µM
# Description: PI: Beverly A. Mock Ph.D.
# Laboratory of Cancer Biology and Genetics,
# Center for Cancer Research, National Cancer Institute,
# National Institute of Health, Bethesda, Maryland
# Drug resistance and disease progression are common in multiple myeloma (MM) patients, underscoring the need for new therapeutic combinations. […] We hypothesized that effective combinations would reduce MYC expression and enhance p16 activity. […] These preclinical data identify potentially useful drug combinations for evaluation in drug-resistant MM and reveal potential mechanisms of combined drug sensitivity.
# Described herein is the primary MIPE qHTS used to cherrypick compounds. Validated compounds were then further tested for potential synergistic activiy.
# [1] Peat TJ, Gaikwad SM, Dubois W, Gyabaah-Kessie N, Zhang S, Gorjifard S, Phyo Z, Andres M, Hughitt VK, Simpson RM, Miller MA, Girvin AT, Taylor A, Williams D, D'Antonio N, Zhang Y, Rajagopalan A, Flietner E, Wilson K, Zhang X, Shinn P, Klumpp-Thomas C, McKnight C, Itkin Z, Chen L, Kazandijian D, Zhang J, Michalowski AM, Simmons JK, Keats J, Thomas CJ, Mock BA. Drug combinations identified by high-throughput screening promote cell cycle transition and upregulate Smad pathways in myeloma. Cancer Lett. 2023 Aug 1;568:216284. doi: 10.1016/j.canlet.2023.216284. Epub 2023 Jun 24. PMID: 37356470; PMCID: PMC10408729.
# SEQUENCE No. (e.g., 1, 2, 3, etc.); […] (e.g., Cells, Incubation, Reagent, etc.); VALUE and DESCRIPTION.
# 1; Cells; 5 uL; white, solid bottom 1536-well Greiner assay plate.
# 2; Compounds; 23 nL; Kalypsis pin tool (Wako USA) equipped with a 1536-well pin head to transfer to the assay plates.
# 3; Incubation; 48 hours; 37C incubation.
# 4; Reagent;5uL; CellTiter Glo (Promega).
# 5; Detector; 425V; Luminescence; Viewlux PerkinElmer.
# NOTES (numbers refer to Sequence numbers above)
# 1. The cell-based screening methods employed in this study were like those previously published. Briefly, the corresponding myeloma cell lines were screened in 1,536-well plates with 500 cells, 5-uL per well for inhibition of cell viability (assessed by measuring ATP levels with CellTiterGlo).
# 2. NCATS MIPE 4.0 library of approved and investigational drugs were added using the Kalypsis pin tool. Wells treated with DMSO only for 100% viability and media only for 0% viability were used as controls.
# 3. The assay plates were covered and incubated for 48 hours in a 37C, 5% CO2 incubator with controlled humidity.
# 4. After 48 hours, CellTilter-GloTM luminescent substrate mix (Promega) reagent was added to the assay plate and plates we incubated for 5 min at room temperature.
# 5. Signal was measured as median relative luminescence units on a ViewLux (PerkinElmer) multiplate reader.
# [1] Heske CM, Davis MI, Baumgart JT, Wilson K, Gormally MV, Chen L, Zhang X, Ceribelli M, Duveau DY, Guha R, Ferrer M, Arnaldez FI, Ji J, Tran HL, Zhang Y, Mendoza A, Helman LJ, Thomas CJ. Matrix Screen Identifies Synergistic Combination of PARP Inhibitors and Nicotinamide Phosphoribosyltransferase (NAMPT) Inhibitors in Ewing Sarcoma. Clin Cancer Res. 2017 Dec 1;23(23):7301-7311. doi: 10.1158/1078-0432.CCR-17-1121. Epub 2017 Sep 12. PMID: 28899971; PMCID: PMC6636827.
# Potency is the fitted concentration of half-maximal effect.
row,Compound,Potency
1,COC(=O)[C@H](Cc1ccccc1)NC(=O)[C@@H](N)CC(=O)O (H-Asp-Phe-OMe),inactive
2,CCCCc1ccc2nc(NC(=O)OC)[nH]c2c1,0.0935 µM (active)
3,CN1C(C(=O)Nc2ccccn2)=C(O)c2sccc2S1(=O)=O,inactive
4,CC1Cc2ccccc2N1NC(=O)c1ccc(Cl)c(S(N)(=O)=O)c1 (stereo not given),inactive
5,O=c1c(O)c(-c2ccc(O)cc2O)oc2cc(O)cc(O)c12,inactive
6,Nc1cccc2c1CN(C1CCC(=O)NC1=O)C2=O (stereo not given),inactive
7,Cc1c(C(=O)NN2CCCCC2)nn(-c2ccc(Cl)cc2Cl)c1-c1ccc(Cl)cc1,26.4 µM (active)
8,COc1cc2c(N3CCN(C(=O)Nc4ccc(OC(C)C)cc4)CC3)ncnc2cc1OCCCN1CCCCC1,6.62 µM (active)
9,O=Nc1c(-c2c(O)[nH]c3cc(Br)ccc23)[nH]c2ccccc12,3.32 µM (active)
10,Cc1cccc(C#Cc2ccccc2)n1,inactive
11,CC1=C(C)C(=O)C(C(CCCCCC(=O)O)c2ccccc2)=C(C)C1=O (stereo not given),2.09 µM (active)
12,CCCCCCCCCCCCCCCCCCCCCCO,inactive
13,COCCCOc1ccnc(CS(=O)c2nc3ccccc3[nH]2)c1C (stereo not given),inactive
14,Cc1cc(C2CCCCC2)n(O)c(=O)c1,8.33 µM (active)
15,Nc1nc(N)c(N=O)c(OCC2CCCCC2)n1,5.26 µM (active)
16,COc1cc(Nc2c(C#N)cnc3cc(OCCCN4CCN(C)CC4)c(OC)cc23)c(Cl)cc1Cl,1.87 µM (active)
17,COc1c(O)cc2c(c1O)[C@@H]1O[C@H](CO)[C@@H](O)[C@H](O)[C@H]1OC2=O,inactive
18,O=c1c(O)c(-c2cc(O)c(O)c(O)c2)oc2cc(O)cc(O)c12,inactive
19,NS(=O)(=O)c1cc(C(=O)O)c(NCc2ccco2)cc1Cl,inactive
20,CC(C)[C@H](N)C(=O)OCCOCn1cnc2c(=O)[nH]c(N)nc21,inactive

row,Compound,Potency
1,C=C(c1ccc(C(=O)O)cc1)c1cc2c(cc1C)C(C)(C)CCC2(C)C,inactive
2,Cc1cc(=O)c2c(O)c3c(O)cc(=O)c4c3c3c(cc(O)c1c23)C(C)(C)C=4O,1.87 µM (active)
3,CC(=O)O[C@H]1C(=O)[C@@]2(C)C([C@H](OC(=O)c3ccccc3)[C@]3(O)C[C@H](OC(=O)[C@H](O)[C@@H](NC(=O)c4ccccc4)c4ccccc4)C(C)=C1C3(C)C)[C@]1(OC(C)=O)CO[C@@H]1C[C@@H]2O (stereo not given in full),inactive
4,Cc1nccn1CC1CCc2c(c3ccccc3n2C)C1=O (stereo not given),inactive
5,Cc1ccc(Nc2nccc(N(C)c3ccc4c(C)n(C)nc4c3)n2)cc1S(N)(=O)=O,4.69 µM (active)
6,CNC[C@H](O)c1ccc(O)c(O)c1,inactive
7,Clc1ccc(C(Cn2ccnc2)OCc2c(Cl)cccc2Cl)c(Cl)c1 (stereo not given),14.8 µM (active)
8,c1cnc2cc3c(cc2n1)C1CNCC3C1,inactive
9,COc1cc(C(C)=O)ccc1OCCCN1CCC(c2noc3cc(F)ccc23)CC1,18.7 µM (active)
10,CN(C)[C@@H](CCOc1cccc2ccccc12)c1ccccc1,18.7 µM (active)
11,Oc1ccc(OCc2ccccc2)cc1,inactive
12,O=C(CCc1ccc(O)cc1)c1c(O)cc(O)cc1O,0.235 µM (active)
13,S=c1nc[nH]c2nc[nH]c12,5.9 µM (active)
14,O=P(O)(O)C(O)(Cn1ccnc1)P(=O)(O)O,inactive
15,CC(C)c1ccc2oc3nc(N)c(C(=O)O)cc3c(=O)c2c1,inactive
16,O=C(O)c1cccnc1Nc1cccc(C(F)(F)F)c1,inactive
17,O=C1c2c(O)cc(O)cc2OC(c2ccc(O)c(O)c2)C1O (stereo not given),inactive
18,NC(=O)Cc1cccc(C(=O)c2ccccc2)c1N,inactive
19,CC1(C)C(=O)N(CCN2CCC(C(=O)c3ccc(F)cc3)CC2)c2ccccc21,inactive
20,NCCCCNCCCN,16.6 µM (active)

# Reference: PubChem BioAssay (NCATS)
